Read-out in one assay: CD69, CD69 (gene 969)
In words: BSK_LPS_CD69: BioMAP Diversity Plus: LPS Assay for CD69 Biomarker Activity (AID 2284303; active = hit-call score of the fitted dose curve at least 0.9, where 1 is the maximum; inactive = score below 0.9). The following applies: primary human HUVEC with PBMC. A digest of the protocol: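 CD69 surface levels were read by ELISA after 24 h chemical treatment of an LPS-stimulated HUVEC plus PBMC co-culture; positive-direction fit against DMSO vehicle.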

Another assay has as its system IYD (gene 389434). Description: CCTE_GLTED_hIYD: CCTE's human Iodotyrosine Deiodinase (xIYD) Inhibition Assay, Great Lakes Toxicology and Ecology Division (GLTED) Lab (AID 2284317).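 Note: cell-free human IYD enzyme made in baculovirus insect cells; iodide freed from monoiodotyrosine measured by cerium arsenite color change at 420 nm.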 Put shortly:
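Cell-free; baculovirus/insect-cell hIYD + MIT substrate + chemical, 3 h. Dowex column cleanup, then Ce4+/As3+ Sandell-Kolthoff read at A420 nm. Triplicate plates; normalized to 3-nitro-L-tyrosine (positive) and DMSO/NaOH (solvent).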

Assay [1] can be described thus: IUF_NPC4_neurite_length_120hr: Leibniz Research Institute for Environmental Medicine (IUF) 120-hour Neuronal Morphology Assay for Neurite Length (NPC4) (AID 2284302; active = hit-call score of the fitted dose curve at least 0.9, where 1 is the maximum; inactive = score below 0.9). A digest of the protocol: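 Neurons from differentiating human fetal neural progenitor spheres are scored for average neurite length after five days of compound exposure. Fitting uses DMSO as negative control.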

Assay [2] is described as follows: IUF_NPC5_oligodendrocyte_differentiation_120hr: Leibniz Research Institute for Environmental Medicine (IUF) 120-hour Oligodendrocyte Differentiation Assay (NPC5) (AID 2284304).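 Note: share of O4-positive cells among Hoechst nuclei found by CNN image analysis.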 Put shortly: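 Primary human fetal (GW 16-19) neural progenitor spheres (0.3 mm) plated on poly-D-lysine/laminin in N2 differentiation medium, exposed from day 0 for 120 h with half-medium refresh at day 3; O4-positive cells as percent of Hoechst nuclei, CNN-identified, versus DMSO.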

Assay [3] is described as follows: IUF_NPC4_neurite_area_120hr: Leibniz Research Institute for Environmental Medicine (IUF) 120-hour Neuronal Morphology Assay for Neurite Area (NPC4) (AID 2284305). A digest of the protocol:
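Endpoint at 120 h: automated imaging of TUBB3/Hoechst-stained differentiating human neural progenitor spheres, neurite area per neuron from skeletonization. DMSO solvent control, not above 0.1%, set the baseline; medium was half-replaced on day 3.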

Assay [4] can be described thus: IUF_NPC2-5_cytotoxicity_72hr: Cytotoxicity Assessment at 72 hours in the Leibniz Research Institute for Environmental Medicine (IUF) Neural Progenitor Cell Migration and Differentiation Assay for Cytotoxicity (NPC2-5) (AID 2284306).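 Note: LDH release into supernatant measured by resorufin fluorescence marking membrane damage.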 Put shortly:
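Primary human neural progenitor spheres migrate and differentiate on laminin. Compound is present from the start of differentiation, with DMSO kept at or below 0.1%. At 72 h, supernatant LDH is quantified fluorometrically, with values fitted in the positive direction.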

Assay [5] in a line: IUF_NPC2-5_cytotoxicity_120hr: Cytotoxicity Assessment at 120 hours in the Leibniz Research Institute for Environmental Medicine (IUF) Neural Progenitor Cell Migration and Differentiation Assay (NPC2-5) (AID 2284307).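 For AC50: LDH released into supernatant as membrane damage marker via resorufin fluorescence.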 Put shortly: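 Human fetal neural progenitor spheres (0.3 mm, GW 16-19 cortex) were plated on poly-D-lysine/laminin in N2 differentiation medium and exposed for 120 h, with half-medium refresh at day 3. LDH release into supernatant was read by resorufin fluorescence.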

Assay [6] can be described thus: IUF_NPC2-5_cell_number_120hr: Cell Number Assessment at 120 hours in the Leibniz Research Institute for Environmental Medicine (IUF) Neural Progenitor Cell Migration and Differentiation Assay (NPC2-5) (AID 2284308; active = hit-call score of the fitted dose curve at least 0.9, where 1 is the maximum; inactive = score below 0.9;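 note: count of Hoechst-stained nuclei in migration zone around plated human neural progenitor spheres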). A digest of the protocol:
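Primary human fetal neural progenitor spheres (GW 16-19, 0.3 mm) plated on poly-D-lysine/laminin in N2 differentiation medium, exposed from day 0 for 120 h with half-medium refresh at day 3; Hoechst-positive nuclei counted in migration area versus DMSO control.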

Assay [7] is described as follows: IUF_NPC2-5_viability_120hr: Viability Assessment at 120 hours in the Leibniz Research Institute for Environmental Medicine (IUF) Neural Progenitor Cell Migration and Differentiation Assay (NPC2-5) (AID 2284312; active = hit-call score of the fitted dose curve at least 0.9, where 1 is the maximum; inactive = score below 0.9). As to the method: IUF_NPC2-5 is a cell-based, multiplexed assay that uses hNPC, a human primary neural progenitor cells, with measurements taken at 72 or 120 hours after chemical dosing in a 96-well plate. Human neural progenitor cells (hNPC) are generated from human fetal brain cortex at gestational week (GW) 16-19. In the neural progenitor cell migration and differentiation assay (NPC2-5), hNPCs grown as spheres are plated on an extracellular matrix and migrate and differentiate out of the sphere core. The processes radial glia migration, neuronal and oligodendrocyte migration as well as neuronal differentiation, neuronal morphology and oligodendrocyte differentiation are studied using automated phase contrast imaging and automated fluorescence imaging in combination with high content image analysis. In parallel, the cell viability is assessed using an alamar blue viability assay and the cytotoxicity using a lactate dehydrogenase dependent membrane integrity assay.IUF_NPC2-5_viability_120hr is one of 12 assay components measured from the IUF_NPC2-5 assay. It is designed to measure cell viability assessed as mitochondria-dependent reduction of resazurin to resorufin using the alamar blue viability assay. The viability is measured as a fluorescence signal (relative fluorescence unit) in a multiplate reader. Data from the IUF_NPC2-5_viability_120hr component was analyzed at the endpoint IUF-NPC2-5_viability_120hr in the positive analysis fitting direction relative to DMSO as the negative control and baseline of activity. Using a type of viability reporter, gain or loss-of-signal activity can be used to understand viability effects.
Culture protocol: After the cell expansion period the cells are cultured for up to four weeks in which they are passaged every week as described in 3.6. Between one to three days after passaging spheres at a size of 0.3 mm are picked for the test method. For the assessment of neural progenitor cell migration and differentiation, the spheres are plated on poly-D-lysine/laminin coated 96-well flat bottom plates in differentiation medium (N2) to initiate migration and differentiation. […] Therefore, half of the test condition solution (e.g. solvent control or compound dilution) is replaced by freshly prepared test condition solution.Test Method: Migration distance and cytotoxicity is determined after 72 hours based on brightfield images of each well. […] On the ICC images, migration after 120 hours, neuronal and oligodendrocyte number, neuronal morphology and neuron/oligodendrocyte specific migration is assessed. immunocytochemical staining (ICC) generates an image for each sphere. The plates are scanned using an automated high content imaging device and all nuclei and their positions are determined automatically based on their intensity and size. […]

Assay [8] is described as follows: CCTE_Mundy_HCI_iCellGluta_NOG_NeuriteLength: CCTE's Neurite Outgrowth Assay in iCellGluta cells for Neurite Length, Mundy Lab (AID 2284318). Put shortly:
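Automated high-content imaging of betaIII-tubulin (Alexa Fluor-488) and Hoechst-stained cells gave neurite length, normalized to the DMSO baseline.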

Inconclusive results are not listed. More than one record can exist for a structure, and the calls need not agree. The source made the active and inactive calls. Rule for the calls, unless noted: active = hit-call score of the fitted dose curve at least 0.9, where 1 is the maximum; inconclusive = response in the unintended direction; inactive = score below 0.9.

As a reminder, the AC50 is the midpoint of the concentration-response curve, whichever way the signal moves.

In the case of `CC1(C)CCC[C@]2(C)[C@H]3CCO[C@]3(C)CC[C@@H]12`, in the assay with CD69, CD69 (gene 969), the outcome was inactive.
In the case of `Cc1ccc(S(=O)(=O)Oc2ccc(N=Nc3ccc(-c4ccc(N=Nc5c(O)ccc6cc(S(=O)(=O)O)cc(S(=O)(=O)O)c56)c(C)c4)cc3C)cc2)cc1`, in the assay on IYD (gene 389434), the AC50 is 44.4 µM (active).
Same read-out and setting: the value for `CCCCC(CC)COC(=O)c1ccc(O)cc1` (stereo not given) was 44.3 µM (active); that for `CCc1cc(Cc2cc(CC)cc(C(C)(C)C)c2O)c(O)c(C(C)(C)C)c1` was 102 µM (active).
Still for that read-out and setting: for `CCCCCCCCc1ccc(S(=O)(=O)O)cc1` the value was 100 µM (active).
Consider `COc1ccc(N=Nc2cc(C)c(N=Nc3ccc(S(=O)(=O)O)cc3)cc2OC)cc1`, for which, in the assay on IYD (gene 389434), the molecule was called inactive.
On to `CCOC(=O)C(C#N)=C(c1ccccc1)c1ccccc1`, for which, in the assay with CD69, CD69 (gene 969), the AC50 was 27.9 µM (active) and the result was inactive.
Regarding `Nc1ccc(N)c2c1C(=O)c1ccccc1C2=O`, the outcome in the assay on IYD (gene 389434) was inactive.
As for `Oc1c(Cl)cc(Cl)c(Cl)c1Cc1c(O)c(Cl)cc(Cl)c1Cl`, the half-maximal activity concentration (AC50) in [1] is 0.168 µM (active); in assay [2], 0.0751 µM (active); in [3], 0.264 µM (active); in assay [4], 0.702 µM (active); in [5] it was 0.295 µM (active); in [6] it was 0.204 µM (active). In addition, the AC50 in assay [7] was 0.147 µM (active).
In the case of `CC(C)CCCCCCCCCCCCCCC(=O)O`, the AC50 in the assay with IYD (gene 389434) is 40.8 µM (active).
Regarding `C=CC(C)(O)CCC=C(C)C` (stereo not given), the outcome in the assay with CD69, CD69 (gene 969) was inactive.
For the molecule `O=C(Nc1ccc2c(O)c(N=Nc3ccc(N=Nc4ccc(S(=O)(=O)O)cc4)cc3)c(S(=O)(=O)O)cc2c1)c1ccccc1`, the outcome with CD69, CD69 (gene 969) was inactive. For the same molecule, the AC50 in the assay on IYD (gene 389434) was 91.3 µM (active).
Consider `Oc1ccc2cc(SSc3ccc4cc(O)ccc4c3)ccc2c1`, for which the AC50 in the assay on IYD (gene 389434) was 56.9 µM (active).
For `COc1ccccc1N=Nc1c(S(=O)(=O)O)cc2cc(S(=O)(=O)O)cc(NC(C)=O)c2c1O`, the AC50 in the assay with IYD (gene 389434) is 94.8 µM (active).
With `Nc1ccc2cc(S(=O)(=O)O)cc(O)c2c1N=Nc1ccccc1C(F)(F)F`, the AC50 in the assay on IYD (gene 389434) was 100 µM (active).
Take `CCCCCCCCC=CCCCCCCCC1=NCCN1CCO`: the AC50 in the assay on IYD (gene 389434) was 66.2 µM (active).
On the same count and under the same terms, for `CCCCCCCCCCCCCC(=O)OCC(O)CO` (stereo not given) the value was 100 µM (active).
As for `CN(C)CCOC(C)(c1ccccc1)c1ccccn1` (stereo not given), the molecule was classed as inactive in assay [1], in assay [4], in [5], in assay [6], in assay [7] and in [8].
In the case of `COCCc1ccc(OCC(O)CNC(C)C)cc1` (stereo not given), the call in assay [1], in assay [2], in assay [3], in assay [4], in [5] and in assay [6] was inactive. Also, the molecule was classed as inactive in [7] and in assay [8].
`COCCOCCOCCO`: the call in assay [2], in [3], in [4], in [5], in [6] and in assay [7] was inactive. For the same molecule, the call in [8] was inactive.
Consider `CCCCCCCCCCCCCCN(CCO)CCO`, for which the AC50 in the assay on IYD (gene 389434) was 38.6 µM (active).
On to `CCCCCCC(CO)CCCC` (stereo not given), for which the outcome with CD69, CD69 (gene 969) was inactive.
Regarding `O=CN1CCOCC1`, in the assay with CD69, CD69 (gene 969), the outcome was inactive.
Regarding `CC(CN=Cc1ccccc1O)N=Cc1ccccc1O` (stereo not given), the outcome with CD69, CD69 (gene 969) was inactive.

The values are drawn from PubChem BioAssay (EPA / NIEHS).
